The record followed here is PubChem BioAssay.

The test has as its system Chordin-like protein 2 (CHRDL2). Kind of test: CHRDL2 small-molecule binders, primary screen, biochemical, small-molecule microarray, 635 nm fluorescence (AID 1126).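 Also: printed compound slides probed with Chrdl2 protein at 4 µg/mL for 1 h at 4 C; score merges 667 nm emission intensity with signal to noise over three replicate slides.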 The settings on record: small-molecule microarray binding, fluorescence 635 nm; higher = more signal.
In the case of `O=[N+]([O-])c1ccc(C[n+]2ccc3ccc(O)cc3c2)o1`, the composite z-score is 0.0197. Then `O=C1O[C@@H](c2ccccc2)[C@@H](c2ccccc2)N2[C@@H](c3ccccc3OCCO)[C@]3(C(=O)Nc4ccc(C#CC5=CCCCC5)cc43)[C@@H](C(=O)O)[C@H]12`, with -0.241; and `CCC#CCN(Cc1ccccc1Br)[C@H](/C=C/c1ccccc1)[C@@H](O)Cc1ccccc1`, with -1.16. Then `COCCOC(=O)N1C(=O)[C@@]2(c3cc(C#CC4(O)CCCCCC4)ccc31)[C@H](C(=O)N1CCCCCCC1)[C@H]1C(=O)O[C@H](c3ccccc3)[C@H](c3ccccc3)N1[C@@H]2c1ccc(O)cc1`, with 0.519; and `C[N+](C)(C)CCCCNC(=O)[C@@H]1C[C@@H]2C(=O)N3CCC[C@H]3C(=O)N2[C@@H]1c1cccc(OCCO)c1`, with 1.04. For `C=CCN1C(=O)[C@]2(O[C@H](CCn3cc(CCO)nn3)[C@@H]([Si](C)(C)c3ccc(OC)cc3)[C@@H]2C)c2cc(NC(=O)c3ccc(OC)cc3)ccc21`, the composite z-score stood at 0.782. Then `CO[C@H]1COC(=O)[C@@H](Cc2ccccc2)NC(=O)[C@@H](C)COC(=O)CC=C[C@@H]1C`, with 1.24; and `O=C1C2C=CC(C(O)c3ccccc3)N(n3cnnc3)C2C(=O)N1Cc1ccccc1` (configuration not stated), with 0.0921. Then `C=C(COC)/C(=C/C[C@@H](OC(=O)c1ccncc1)c1ccc(OCCO)cc1)c1cc(C(=O)OC)ccc1OC`, with -0.0659. Then `O=C1C[C@@](C(=O)NCCN2CCOCC2)(c2ccc([N+](=O)[O-])cc2)[C@@H](c2ccc(CO)cc2)N1C1CCCCC1`, with 0.395; and `COc1ccc(NN2C(C(O)c3cc(OC)c(OC)c(OC)c3)C=CC3C(=O)N(C4CCCCC4)C(=O)C32)cc1` (configuration not stated), with -1.2; and `C=C(C)[C@@H]1CC=C(C(O)C2C=CC3C(=O)NC(=O)C3N2Nc2ccccn2)CC1` (some centres not stated), with 1.61. `O=C1OCCC/C=C\[C@H]2OC34C=CCN(CCN5CCOCC5)C(=O)[C@H]3N(CCCCCO)C(=O)[C@@H]4C12` (some centres not stated) came in with a composite z-score of -1.15. Then `NC(=O)NCC#Cc1ccc2c(c1)[C@]1(C(=O)N2)[C@H](C(N)=O)[C@H]2C(=O)O[C@H](c3ccccc3)[C@H](c3ccccc3)N2[C@@H]1c1ccccc1OCCO`, with 0.543; and `COc1ccc([Si](C)(C)[C@H]2[C@H](CCO)O[C@@]3(C(=O)N(Cc4ccccc4)c4ccc(N5C(=O)c6cccc7cccc5c67)cc43)[C@@H]2C)cc1`, with -0.966. Then `CN(C)c1ccc(C(O)C2C=CC3C(=O)NC(=O)C3N2Nc2ccc(Cl)cc2Cl)cc1` (configuration not stated), with -0.0762.

In the case of `COC(=O)C(CC#Cc1ccc2c(c1)[C@]1(C(=O)N2)[C@H](C(=O)N2CCCCCCC2)[C@H]2C(=O)O[C@H](c3ccccc3)[C@H](c3ccccc3)N2[C@@H]1c1ccc(O)cc1)C(=O)OC`, the composite z-score is -1.32.

In the case of `C=CCNC(=O)[C@@H]1[C@H]2C(=O)O[C@H](c3ccccc3)[C@H](c3ccccc3)N2[C@H](c2ccc(OCCO)cc2)[C@@]12C(=O)N(C(=O)OCCOC)c1ccc(C#CC3(O)CCCCCC3)cc12`, the composite z-score is -0.0335. Compound `CC(C)[Si]1(C(C)C)O[C@@H](c2ccccc2)c2cc(C3CC3)nc(-c3ccc(Oc4ccccc4)cc3)c21` showed a composite z-score of -0.408. Then `[N-]=[N+]=NCc1ccccc1C[C@]1(C(=O)N2CCCCC2)N=C(c2ccc(OCCCO)cc2)O[C@H]1c1ccccc1CN=[N+]=[N-]`, with -0.914; and `Cc1ccc(N2C(=O)c3ccccc3[C@@H](C(=O)NCC(F)(F)F)[C@@H]2c2ccc(CO)cc2)nc1`, with -2.4; and `CC(C)N1CC=CC23O[C@@H]4/C=C\CCCOC(=O)C4[C@H]2C(=O)N(CCO)[C@@H]3C1=O` (some centres not stated), with -1.4. Compound `O=C(NCC(F)(F)F)[C@@H]1c2ccccc2C(=O)N(Cc2ccccc2Cl)[C@H]1c1ccc(CO)cc1` gave a composite z-score of -0.584. Consider `C=CCNC(=O)[C@H]1[C@@H]2C(=O)O[C@@H](c3ccccc3)[C@@H](c3ccccc3)N2[C@@H](c2ccccc2OCCO)[C@]12C(=O)N(C(=O)OCCOC)c1ccc(C#CCC(C(=O)OC)C(=O)OC)cc12`, for which the composite z-score is -0.052.

In turn, `C[C@@H]1C=CCC(=O)OC[C@H]2O[C@@H](C=C[C@@H]2O)[C@H](C)C=CCC(=O)OC[C@H]2O[C@H]1C=C[C@@H]2O` yielded a composite z-score of 1.58. Then `Cc1ccc(S[C@]2(C(=O)NCCN3CCOCC3)CC(=O)N(C3Cc4ccccc4C3)[C@@H]2c2ccc(CO)cc2I)cc1`, with -2.56; and `CC(C)CNC(=O)[C@@]1(C)c2ccccc2C(=O)N(Cc2ccc(OC(F)(F)F)cc2)[C@H]1c1ccc(CO)cc1`, with -1.3.
